Reference: PubChem BioAssay (Tox21)
Where “and” joins values, the source holds several entries; their conditions need not be identical. Equal entries are not always repeated. Results filed as inconclusive are left out. A call without a number means that no potency is given here. Unmarked numbers belong to inactive results. Calls of active or inactive are those of the source. Calls come from the whole dose curve; as a rule, active = well fitted activation curve with a large enough effect in the repeat runs; inconclusive = weak or mixed curves; inactive = flat fitted curve, though single readings scatter.

assay: A CellTox Green Cytotoxicity Assay to monitor cytotoxicity in HEK293 cells - 16 hour (AID 1224888); details: CellTox Green fluorescence; series mostly up to 76.8 µM; note: nearly all actives have a fitted effect of over 35% in size
Source text: National Center for Advancing Translational Sciences [NCATS]
NIH Chemical Genomics Center [NCGC]
U.S. Environmental Protection Agency [EPA]
National Institutes of Environmental Health Sciences [NIEHS]
National Toxicology Program [NTP]
Cell-based models are critical for drug discovery. Determining the natural cytotoxic effects resulting from test compounds is an essential research activity. A CellTox Green Cytotoxicity Assay to monitor cytotoxicity in real time of continues cell culture during 40 hours of the compound treatment was used to screen Tox21 10K library compounds in Hek293 cells. CellTox Green Cytotoxicity Assay is a nonlytic, homogeneous, biofluorescent method to measure cytotoxicity in cell culture after experimental manipulation. The assay system uses a proprietary asymmetric cyanine dye that is excluded from viable cells but preferentially stains the dead cell's DNA. […] Viable cells produce no appreciable increases in fluorescence. Therefore, the fluorescence signal produced by the binding interaction with dead cell DNA is proportional to cytotoxicity.
The mixture of Hek293 cell suspension and reagents were dispensed at 600cells/6 ul/well in 1536-well tissue culture treated black solid bottom plates using a Multidrop dispenser. After the assay plates were incubated at a 37 C/5% CO2 incubator for 5 hours, 23 nL of compounds dissolved in DMSO, positive and negative controls was transferred to the assay plate by a pintool work station. The plates were incubated at 37 C for 40 hours. The fluorescence intensity were measured at 0h, 8h, 16h, 24h, 32h and 40h time points using ViewLux plate reader during compound treatment.
Potency is the fitted concentration of half-maximal effect.

SMILES | Potency | activity change
C#C[C@]1(O)CC[C@H]2[C@@H]3CCC4=CC(=O)CCC4=C3C=C[C@@]21CC | inactive | 
CC(C)(C)CC(C)(C)c1ccc(O)cc1 | 21.9 µM (active) and 21.3 µM (active) | 
Cc1nc(N(C)C)nc(OC(=O)N(C)C)c1C | inactive | 
Nc1ccc2c(c1)Cc1ccccc1-2 | inactive | 
Cc1ccccc1 | inactive | 
CCOP(=S)(OCC)Oc1ccc(S(C)=O)cc1 (stereo not given) | inactive | 
CCc1cnc(C2=NC(C)(C(C)C)C(=O)N2)c(C(=O)O)c1 (stereo not given) | inactive | 
CC(Cl)C(=O)O (stereo not given) | inactive | 
NCCc1cc(O)c(O)cc1O | inactive | 
OCCCl | inactive | 
CCCC1CCCCN1 (stereo not given) | inactive | 
CC(C)(C)c1ccc(CCOc2ncnc3ccccc23)cc1 | inactive | 
CCNC(=O)NC(=O)/C(C#N)=N/OC | inactive | 
C=CCc1ccccc1O | inactive | 
Cc1ccc2c(C)cccc2c1 | inactive | 
C[C@@H]1C[C@@H]([C@H](O)CC2CC(=O)NC(=O)C2)C(=O)[C@@H](C)C1 | inactive | 
NC(=O)CF | inactive | 
O=C(Cl)OCCOCCOC(=O)Cl | inactive | 
C[C@H]1O[C@H](OC2[C@@H](O)[C@@H](O)C(O)[C@H](O)[C@H]2O)[C@@H](N)C[C@@H]1N=C(N)C(=O)O (stereo not given in full) | inactive | 
CCCCC1C(=O)NC(=O)N(C2CCCCC2)C1=O (stereo not given) | inactive | 

SMILES | Potency | activity change
Nc1ccccc1C(=O)OCC(O)CO (stereo not given) | inactive | 
C[N+](C)(C)CCOC(=O)C(O)(c1ccccc1)c1ccccc1 | inactive | 
C=CC(=O)OCC | inactive | 
Cc1ncc(C[n+]2csc(CCO)c2C)c(N)n1 | inactive | 
CCC1(CCC(C)C)C(=O)NC(=O)NC1=O | inactive | 
CCCSP(=S)(OCC)Oc1ccc(SC)cc1 (stereo not given) | inactive | 
COc1cc(CC#N)cc(OC)c1OC | inactive | 
O=C(Cc1ccccc1)OCCc1ccccc1 | inactive | 
COP(=O)(OC)OC(Br)C(Cl)(Cl)Br (stereo not given) | inactive | 
O=C(O)c1ccc(=O)[nH]c1 | inactive | 
C1CS1 | inactive | 
FC(F)OC(F)(F)C(F)Cl (stereo not given) | inactive | 
O=C(Cc1ccccc1)c1ccccc1 | inactive | 
O=C(O)c1cc(I)cc(I)c1I | inactive | 
CC(C)c1ccc(NC(=O)N(C)C)cc1 | inactive | 
CC(C)(C#N)C(C)(C)C#N | inactive | 
c1ccc2c(c1)sc1ccccc12 | inactive | 
CC(Oc1cc(Cl)c(Cl)cc1Cl)C(=O)O (stereo not given) | inactive | 
Nc1c(Br)cc(Br)c2c1C(=O)c1ccccc1C2=O |  | -11% [at 15.8 µM, active compounds read high]
CCCN(CCC)c1c([N+](=O)[O-])cc(C(C)C)cc1[N+](=O)[O-] | inactive | 
